Measured values as given in PubChem BioAssay AID1159580 (chemical genetic matrix, 2015).
The whole screen tested about 5,500 compounds, of which about 2,000 (36%) were called active. Inconclusive results (about 18%) are left out. No stated cut-off is given here; in the data, active means normalized growth mostly below about 0.91 (no sharp cut-off); inconclusive means no clear call, values can overlap the other calls; inactive means mostly above about 0.92. Some of the results follow.

Assay: chemical genetic growth profiling, strain panel (AID 1159580);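 further: tested at 20 µM; growth read once vehicle control cultures reached saturation at 30 °C; 1 = growth at the plate median or of vehicle wells; lower values mean less growth of the strain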
Settings: S. cerevisiae deletion strains, growth OD
[1] = locus YAL040C, strain CLN3, hits give low values
[2] = locus YCL061C, strain MRC1 (second series), hits give low values
[3] = locus YDR363W, strain ESC2, hits give low values
[4] = locus YER002W, strain NOP16, hits give low values
[5] = locus YMR307W, strain GAS1, hits give low values
[6] = locus YNL175C, strain NOP13, hits give low values
[7] = locus YNL197C, strain WHI3, hits give low values
[8] = locus YNL224C, strain SQS1, hits give low values
[9] = locus YOR083W, strain WHI5 (second series), hits give low values
[10] = locus YPL055C, strain LGE1, hits give low values
[11] = locus YPL241C, strain CIN2, hits give low values

Measured: normalized growth

CN1CC(C(=O)NC2(C)OC3(O)C4CCCN4C(=O)C(Cc4ccccc4)N3C2=O)CC2c3cccc4[nH]cc(c34)CC21 (stereo not drawn)
inactive: [1] 0.995 | [2] 0.992 | locus YDR150W, strain NUM1, hits give low values 0.99 | [3] 0.974 | [4] 0.988 | locus YMR263W, strain SAP30, hits give low values 0.987 | [5] 0.965 | locus YNL128W, strain TEP1, hits give low values 0.994 | [6] 1.01 | [7] 0.985 | [8] 1 | [9] 0.98 | [10] 0.905 | [11] 0.995

CC(C)[C@@]1(NC(=O)[C@@H]2C[C@@H]3c4cccc5[nH]cc(c45)C[C@H]3N(C)C2)O[C@@]2(O)[C@@H]3CCCN3C(=O)[C@H](Cc3ccccc3)N2C1=O
inactive: locus YAL013W, strain DEP1, hits give low values 0.941 | [1] 0.972 | [2] 0.974 | [3] 0.945 | [4] 0.981 | locus YGR078C, strain PAC10, hits give low values 0.996 | [5] 0.985 | [6] 0.987 | [7] 1.02 | [8] 1 | locus YNL322C, strain KRE1, hits give low values 0.924 | [9] 1 | [10] 0.91 | [11] 0.985
